Measurements reported in PubChem BioAssay (EPA / NIEHS).
Values joined by “and” are separate entries in the source; they are usually repeats but may differ in a detail not shown here. Equal entries are not always repeated. Results filed as inconclusive are left out. Active and inactive are the calls of the source. Rule for the calls, unless noted: active = hit-call score of the fitted dose curve at least 0.9, where 1 is the maximum; inconclusive = response in the unintended direction; inactive = score below 0.9.

Columns and labels:
[1] = CCTE_Mundy_HCI_hNP1_Casp3_7: CCTE's Caspase-Glo 3/7 Assay in human neuroprogenitor cells for Apoptosis, Mundy Lab (AID 2284240; active = hit-call score of the fitted dose curve at least 0.9, where 1 is the maximum; inactive = score below 0.9)
Summary of the method: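 Luminescent caspase-3/7 readout, 26.5 h post-dose, in human neural progenitor cells from WA09 embryonic stem cells. Cells grew 40–44 h at 37 °C, 5% CO2 before chemical addition. Activity analysed as signal increase over DMSO baseline.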

[2] = CCTE_Mundy_HCI_hNP1_CellTiter: CCTE's Cell Titer-Glo 2 Assay in human neuroprogenitor cells for Viability, Mundy Lab (AID 2284241)
Summary of the method: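 Viability read as luminescent ATP content (CellTiter-Glo, 30 min room temperature) twenty-four hours after dosing, relative to DMSO. Cells: WA09-derived hNP1 neuroprogenitors on poly-L-ornithine/laminin, plated 40 to 44 hours before chemical.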

[3] = CCTE_Mundy_HCI_iCellGluta_NOG_NeuriteCount: CCTE's Neurite Outgrowth Assay in iCellGluta cells for Neurite Count, Mundy Lab (AID 2284342);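 note: chemical exposure about 48 hours starting 2 hours after plating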
[4] = CCTE_Padilla_ZF_Score.Craniofacial: CCTE's 144 Hour Post-fertilization zebrafish Assay Score for Craniofacial Malformation, Padilla Lab (AID 2284405; active = hit-call score of the fitted dose curve at least 0.9, where 1 is the maximum; inactive = score below 0.9)
Summary of the method: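 Wild-type zebrafish embryos (with chorions), one per well in 10% Hanks', were dosed at 6–8 hpf in sealed plates and kept at 26C. They were rinsed at 5 dpf. At 6 dpf two blinded assessors scored craniofacial malformations by brightfield stereomicroscopy.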

[5] = CCTE_Padilla_ZF_Score.Edema: CCTE's 144 Hour Post-fertilization zebrafish Assay Score for Edema Malformation, Padilla Lab (AID 2284406; active = hit-call score of the fitted dose curve at least 0.9, where 1 is the maximum; inactive = score below 0.9)
Summary of the method: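 Wild-type zebrafish embryos, one per well in Hanks' solution, dosed at 6-8 hpf, sealed and reared at 26C on a 14:10 h cycle; rinsed on 5 dpf. At 6 dpf, blinded assessors scored edema by stereomicroscopy.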

[6] = CCTE_Padilla_ZF_Score.Spine: CCTE's 144 Hour Post-fertilization zebrafish Assay Score for Spine Malformation, Padilla Lab (AID 2284407; active = hit-call score of the fitted dose curve at least 0.9, where 1 is the maximum; inactive = score below 0.9)
Summary of the method: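 Wild-type zebrafish embryos, one per well in Hanks' solution, dosed at 6–8 hpf in sealed plates at 26C, 14:10 h light:dark; rinsed at 5 dpf. Two blinded assessors scored spinal defects by stereomicroscopy at 6 dpf; fitted versus DMSO.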

[7] = CCTE_Padilla_ZF_Score.Swim_bladder: CCTE's 144 Hour Post-fertilization zebrafish Assay Score for Swim Bladder Malformation, Padilla Lab (AID 2284408; active = hit-call score of the fitted dose curve at least 0.9, where 1 is the maximum; inactive = score below 0.9)
Summary of the method: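 Wild-type zebrafish embryos, one per well in 10% Hanks', dosed at 6–8 hpf, sealed, reared at 26C and rinsed at 5 dpf. Blinded assessors scored uninflated swim bladder by stereomicroscopy at 6 dpf, relative to DMSO.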

[8] = CCTE_Padilla_ZF_Score.Position: CCTE's 144 Hour Post-fertilization zebrafish Assay Score for Position, Padilla Lab (AID 2284409; active = hit-call score of the fitted dose curve at least 0.9, where 1 is the maximum; inactive = score below 0.9)
Summary of the method: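 Wild-type zebrafish embryos (with chorions) exposed singly from 6–8 hpf in sealed wells of Hanks' solution at 26C, rinsed at 5 dpf. At 6 dpf, blinded assessors scored abnormal water-column position by brightfield stereomicroscopy, relative to DMSO.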

[9] = CCTE_Padilla_ZF_Score.Living: CCTE's 144 Hour Post-fertilization zebrafish Assay Score for Viability, Padilla Lab (AID 2284410; active = hit-call score of the fitted dose curve at least 0.9, where 1 is the maximum; inactive = score below 0.9;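 note: larval death at 6 dpf judged by absent heartbeat or coagulation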)
Summary of the method: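 Wild-type zebrafish embryos were exposed singly from 6–8 hpf in sealed wells of Hanks' solution at 26C, then rinsed at 5 dpf. At 6 dpf, blinded assessors scored mortality (no heartbeat or coagulation) by stereomicroscopy, fitted against DMSO.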

[10] = CCTE_Padilla_ZF_Score.General: CCTE's 144 Hour Post-fertilization zebrafish Assay Score for General Malformation, Padilla Lab (AID 2284411; active = hit-call score of the fitted dose curve at least 0.9, where 1 is the maximum; inactive = score below 0.9)
Summary of the method: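 Wild-type zebrafish embryos were plated singly at 6-8 hpf in 10% Hanks' and exposed in sealed wells at 26C until rinsed on 5 dpf. At 6 dpf two blinded assessors scored mortality, hatching and malformations by stereomicroscopy; gain-of-signal versus DMSO.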

[11] = CCTE_Padilla_ZF_Score.Tail: CCTE's 144 Hour Post-fertilization zebrafish Assay Score for Tail Malformation, Padilla Lab (AID 2284414; active = hit-call score of the fitted dose curve at least 0.9, where 1 is the maximum; inactive = score below 0.9)
Summary of the method: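 Wild-type zebrafish embryos, one per well in 200 uL 10% Hanks', dosed at 6-8 hpf, sealed, and kept at 26 C on a 14:10 h light cycle. Chemical was rinsed out at 5 dpf. Blinded brightfield scoring of tail defects followed at 6 dpf.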

[12] = CCTE_Padilla_ZF_Score.Blood_pooling: CCTE's 144 Hour Post-fertilization zebrafish Assay Score for Blood Pooling, Padilla Lab (AID 2284415; active = hit-call score of the fitted dose curve at least 0.9, where 1 is the maximum; inactive = score below 0.9)
Summary of the method: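 Wild-type outbred zebrafish embryos, one per well in 10% Hanks', exposed from 6–8 hpf in sealed plates at 26C on 14:10 h light:dark, rinsed at 5 dpf. Blinded stereomicroscope scoring of blood pooling at 6 dpf; gain-of-signal versus DMSO.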

[13] = CCTE_Padilla_ZF_Score.Any: CCTE's 144 Hour Post-fertilization zebrafish Assay Score for Any Mortality or Malformation, Padilla Lab (AID 2284416; active = hit-call score of the fitted dose curve at least 0.9, where 1 is the maximum; inactive = score below 0.9)
Summary of the method: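 Wild-type zebrafish embryos with chorions, one per well in 10% Hanks' from 6–8 hpf, dosed in sealed plates at 26 C, 14:10 h light:dark; rinsed at 5 dpf; blinded scoring at 6 dpf for death or malformation, versus DMSO.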

[14] = CCTE_Mundy_HCI_Cortical_NOG_NeuriteCount: CCTE's Neurite Outgrowth Assay in rat cortical cells for Neurite Count, Mundy Lab (AID 2284212; active = hit-call score of the fitted dose curve at least 0.9, where 1 is the maximum; inactive = score below 0.9;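 note: cells fixed about two days after chemical exposure began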)
Summary of the method: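 Neurite number per cell from high-content imaging of betaIII-tubulin immunostaining, with Hoechst nuclear counterstain.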

[15] = CCTE_Mundy_HCI_hN2_NOG_NeuriteCount: CCTE's Neurite Outgrowth Assay in human hN2 cells for Neurite Count, Mundy Lab (AID 2284219)
Summary of the method: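 In this morphology assay, hNP1-derived neurons received test chemical 2 h post-plating and were fixed two days later in warm paraformaldehyde/sucrose containing Hoechst 33342. Neurites, labelled by rabbit anti-βIII-tubulin (1:800) and Alexa Fluor-488 (1:500), were counted automatically.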

[16] = CCTE_Mundy_HCI_hN2_NOG_NeuriteLength: CCTE's Neurite Outgrowth Assay in human hN2 cells for Neurite Length, Mundy Lab (AID 2284220)
Summary of the method: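 Read-out is neurite length from high-content imaging of βIII-tubulin/Alexa Fluor-488-labelled neurons, referenced to DMSO controls.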

[17] = CCTE_Mundy_HCI_hN2_NOG_NeuronCount: CCTE's Neurite Outgrowth Assay in human hN2 cells for Neuron Count, Mundy Lab (AID 2284221)
Summary of the method: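 Read-out is the number of betaIII-tubulin-positive neurons imaged by automated high-content analysis, with DMSO as negative control.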

[18] = CCTE_Mundy_HCI_Cortical_NOG_NeuronCount: CCTE's Neurite Outgrowth Assay in rat cortical cells for Neuron Count, Mundy Lab (AID 2284236);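 note: neurons counted by imaging betaIII-tubulin and Hoechst stained cortical cells; cells exposed to compound for about 48 hours before fixation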
Summary of the method: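 Read-out: neuron number by high-content imaging of betaIII-tubulin (Alexa Fluor-488) and Hoechst-labelled rat primary cortical cells.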

[19] = CCTE_Mundy_HCI_Cortical_NOG_BPCount: CCTE's Neurite Outgrowth Assay in rat cortical cells for Branch Point Count, Mundy Lab (AID 2284237; active = hit-call score of the fitted dose curve at least 0.9, where 1 is the maximum; inactive = score below 0.9)
Summary of the method: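 Measured 50.33 h after dosing, this morphology endpoint uses rat primary cortical cultures labelled for betaIII-tubulin. Branch points are quantified by high-content imaging, with DMSO as negative control and baseline.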

[20] = biological target: Estrogen receptor (Homo sapiens) (UniProt P03372); experiment: CCTE_Deisenroth_AIME_96WELL_LUC_Active: CCTE's 96-well Estrogen Receptor Transactivation Assay with AIME metabolic competence (ERTA luciferase; metabolism positive), Deisenroth Lab (AID 2284023)
Summary of the method: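 Chemicals pre-incubated 2 h with alginate-immobilized phenobarbital/beta-naphthoflavone-induced male Sprague Dawley rat liver S9, then medium transferred to VM7Luc4E2 cells for 24 h luciferase read-out. 10-point series 0.002 - 200 uM; fitted relative to 17beta-estradiol.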

[21] = biological target: Estrogen receptor (Homo sapiens) (UniProt P03372); experiment: CCTE_Deisenroth_AIME_96WELL_LUC_Inactive: CCTE's 96-well Estrogen Receptor Transactivation Assay without AIME metabolic competence (ERTA luciferase; metabolism negative), Deisenroth Lab (AID 2284025)
Summary of the method: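 VM7Luc4E2 breast cells, luciferase read 24 h after dosing with medium pre-incubated 2 h on alginate-water lids (metabolism negative). 10-point series 0.002–200 uM, single technical replicate, n≥4; fit relative to 17beta-estradiol.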

[22] = CCTE_Deisenroth_AIME_96WELL_CTox_Active: Cytotoxicity Assessment (CTOX) in CCTE's 96-well Estrogen Receptor Transactivation Assay with AIME metabolic competence (metabolism positive), Deisenroth Lab (AID 2284028)
Summary of the method: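 Chemicals (0.002–200 uM) were first incubated 2 h with alginate-immobilized phenobarbital/beta-naphthoflavone-induced male rat liver S9; conditioned medium then went onto VM7Luc4E2 cells for 24 h, with viability read by protease-substrate fluorescence, fitted bidirectionally.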

[23] = CCTE_Deisenroth_AIME_96WELL_CTox_Inactive: Cytotoxicity Assessment (CTOX) in CCTE's 96-well Estrogen Receptor Transactivation Assay without AIME metabolic competence (metabolism negative), Deisenroth Lab (AID 2284029)
Summary of the method: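 Chemicals (10-point series, 0.002-200 uM) were incubated 2 h with alginate-water microspheres lacking S9. The conditioned medium was then transferred onto VM7Luc4E2 cells for 24 h. Viability was measured by protease-substrate cleavage to a fluorescent probe, with loss of signal fitted bidirectionally; n≥4 experimental replicates.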

DIO2 (gene 1734) = experiment: CCTE_GLTED_hDIO2: CCTE's human Deiodinase 2 (DIO2) Inhibition Assay, Great Lakes Toxicology and Ecology Division (GLTED) Lab (AID 2284050)
Summary of the method: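 Cell-free human DIO2 enzyme was incubated with test chemical for 3 h; iodide liberated from substrate was then quantified by the Sandell-Kolthoff reaction (absorbance), run in triplicate. Loss of signal versus DMSO baseline indicated inhibition.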

DIO3 (gene 1735) = experiment: CCTE_GLTED_hDIO3: CCTE's human Deiodinase 3 (DIO3) Inhibition Assay, Great Lakes Toxicology and Ecology Division (GLTED) Lab (AID 2284055);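 note: potency is for inhibition seen as loss of released iodide signal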
Summary of the method: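 Cell-free assay with human DIO3 enzyme produced by adenovirus expression; enzyme incubated with test chemical for 3 hours. Liberated iodide then measured by Sandell-Kolthoff absorbance; loss of signal versus DMSO baseline indicates inhibition, run in triplicate.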

Measured: AC50

Chain of Estrogen receptor (Homo sapiens) (P03372 whole entry, looked up): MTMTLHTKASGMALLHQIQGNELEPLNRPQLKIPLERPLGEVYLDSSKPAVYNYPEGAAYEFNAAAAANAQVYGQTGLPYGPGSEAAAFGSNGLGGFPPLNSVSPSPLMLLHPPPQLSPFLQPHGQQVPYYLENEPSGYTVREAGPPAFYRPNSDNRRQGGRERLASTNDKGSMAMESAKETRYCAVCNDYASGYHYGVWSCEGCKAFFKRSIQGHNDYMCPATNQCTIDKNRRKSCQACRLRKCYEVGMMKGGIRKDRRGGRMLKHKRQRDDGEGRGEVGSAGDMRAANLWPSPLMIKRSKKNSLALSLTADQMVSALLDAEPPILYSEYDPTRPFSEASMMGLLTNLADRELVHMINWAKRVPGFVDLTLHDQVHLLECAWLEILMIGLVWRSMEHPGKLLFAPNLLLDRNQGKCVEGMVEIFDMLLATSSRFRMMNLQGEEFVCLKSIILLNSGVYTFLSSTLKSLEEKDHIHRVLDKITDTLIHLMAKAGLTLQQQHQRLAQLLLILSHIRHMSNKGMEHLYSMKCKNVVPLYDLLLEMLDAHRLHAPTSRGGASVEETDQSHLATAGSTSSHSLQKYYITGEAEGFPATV

O=C(CC(=O)C(F)(F)F)C(F)(F)F
inactive: [1] | [2] | [3] | [4] | [5] | [6] | [7] | [8] | [9] | [10] | [11] | [12] | [13]

[Li+]
active: [16] 300 nM | [17] 304 nM
inactive: [14] | [15] | [18] | [19]

COc1ccc(C=Cc2ccc(OC)cc2)cc1
inactive: [20] | [21] | [22] | [23]

COc1cc(O)c(CC=C(C)C)c(O)c1C(=O)/C=C/c1ccc(O)cc1
active: DIO2 (gene 1734) 215 nM and 797 nM | DIO3 (gene 1735) 150 nM and 222 nM
